The supplement of paper PMC8387472

Experiments:
Test in all cases: fraction of 1-bp insertions among edited reads; higher = more 1-bp insertion outcomes
Conditions in all cases: mESC; 2uM; 72 h treatment, harvest day 5
Pemetrexed = compound: Nc1nc2[nH]cc(CCc3ccc(C(=O)N[C@@H](CCC(=O)O)C(=O)O)cc3)c2c(=O)[nH]1 [Pemetrexed]
[1] = compound: Nc1ncnc2c1c(-c1cnc3[nH]ccc3c1)nn2C1CCCC1
[2] = compound: O=C(c1cccc(Cl)c1F)N1CCN(Cc2cccc(Nc3nccs3)n2)CC1
Kenpaullone = compound: O=C1Cc2c([nH]c3ccc(Br)cc23)-c2ccccc2N1 [Kenpaullone]
Genistein = compound: O=c1c(-c2ccc(O)cc2)coc2cc(O)cc(O)c12 [Genistein]
[3] = compound: O=c1cc(N2CCOCC2)oc2c(-c3ccc4c(c3)OCCO4)csc12
Mercaptopurine (6-MP) = compound: S=c1[nH]cnc2nc[nH]c12 [Mercaptopurine (6-MP)]
[4] = compound: S=c1nc[nH]c2nc[nH]c12 [6-Mercaptopurine (6-MP) Monohydrate]

Row | Target | fraction of 1-bp insertions among edited reads (Pemetrexed) | fraction of 1-bp insertions among edited reads [1] | fraction of 1-bp insertions among edited reads [2] | fraction of 1-bp insertions among edited reads (Kenpaullone) | fraction of 1-bp insertions among edited reads (Genistein) | fraction of 1-bp insertions among edited reads [3] | fraction of 1-bp insertions among edited reads (Mercaptopurine (6-MP)) | fraction of 1-bp insertions among edited reads [4]
1 | 26.0 (DMSO control at this site: 1-bp insertion 0.518, MH deletion 0.262, edited 0.026) AGGGCGCGCCCCACGCACTCTGCGGCAAGTCCCTCTGCGGCAAGTCCTCGGCCCGGAAGAC | 0.284 | 0.567 | 0.537 | 0.496 | 0.46 | 0.363 | 0.491 | 0.494
2 | 44.0 (DMSO control at this site: 1-bp insertion 0.181, MH deletion 0.512, edited 0.123) ACACATACCTTCTTCGAGGCAGCCAGCATGATGAGACAGGTCTCCCACAAACACATCGTGT | 0.127 | 0.293 | 0.235 | 0.235 | 0.173 | 0.169 | 0.24 | 0.188
3 | 19.0 (DMSO control at this site: 1-bp insertion 0.121, MH deletion 0.101, edited 0.057) TCTGCAGGGGTCGGAACCCGGGGGCTAGGGCTATCCCGGGGGCTAGGGCTATTAGCGAACC | 0.0345 | 0.138 | 0.109 | 0.0939 | 0.0748 | 0.0634 | 0.0615 | 0.104
4 | 25.0 (DMSO control at this site: 1-bp insertion 0.017, MH deletion 0.774, edited 0.143) GGGCCTGAATGGTGTGGACATCTACTCGCTGGTGAGCTGGTGACTGAAAACATTCAGTGGC | 0.0305 | 0.0264 | 0.0219 | 0.0271 | 0.0281 | 0.0315 | 0.0245 | 0.0323
5 | 46.0 TTAAGAGCAATGTTCACGCAACTTGAAATTATATCTGTGGTCTTCAAATTGTCTTTTGTCA | 0.309 | 0.0621 |  |  | 0.25 |  |  | 0.17
6 | 34.0 (DMSO control at this site: 1-bp insertion 0.184, MH deletion 0.385, edited 0.103) ATTATAGGACCCTGAGGGAGCAGAGATGTGGGAATGGGGGCCGAGCCAATTGTGATGTAAG | 0.121 | 0.233 | 0.211 | 0.154 | 0.11 | 0.176 | 0.213 | 0.2
7 | 17.0 (DMSO control at this site: 1-bp insertion 0.112, MH deletion 0.348, edited 0.058) CCATAGCGCGATAAATATGACGGCTCATCCTGTATGACGGCTCATCCTGTATCAACTGTCC | 0.0727 | 0.193 | 0.111 | 0.166 | 0.119 | 0.172 | 0.17 | 0.144
8 | 39.0 (DMSO control at this site: 1-bp insertion 0.328, MH deletion 0.371, edited 0.204) CTGCACAGTCACTTAGGATAGGAGAAGATGATGTATAGGGTTTAGTGGGAGATGTTGCAAG | 0.395 |  | 0.45 | 0.572 | 0.372 | 0.355 | 0.407 | 0.417
9 | 8.0 GCATGCGTGTTTTGGGACAATGTAGTATACATTTGGGAGGCTCTCAGCTTTTCCCAATAAA | 0.255 | 0.646 |  | 0.441 |  |  |  | 0.442
10 | 21.0 CGATTGAGAGTCAAACGGGCCAGAAAACTCCGGGAACGGGCCAGAAAACTCCGGGGCATGG | 0.0119 | 0.0122 |  | 0.0245 | 0.0192 | 0.0417 | 0.0152 | 0.0297
11 | 7.0 (DMSO control at this site: 1-bp insertion 0.128, MH deletion 0.374, edited 0.098) TACTCAACCGAGACCTACGCGAACCGAAATCGTATGCCGGTGCGCAAGCAGGGCTGGCGTC | 0.0646 | 0.128 | 0.15 | 0.156 | 0.12 | 0.16 | 0.145 | 0.197
12 | 47.0 (DMSO control at this site: 1-bp insertion 0.095, MH deletion 0.585, edited 0.118) GAGTGGTCCCGAGCCAGGAACTGTGTGTGTTGCAGGGGGGCAGTAACTCCCCAACTCCCTC | 0.0508 | 0.158 | 0.144 | 0.101 | 0.0861 | 0.108 | 0.101 | 0.142
13 | 1.0 (DMSO control at this site: 1-bp insertion 0.521, MH deletion 0.323, edited 0.141) GTGTCACAGTGCACGAGTGACGGGATAATGTGCTGACAGGTAATTGATAGGCTTCCAACTT | 0.486 | 0.73 | 0.653 | 0.673 | 0.54 | 0.552 | 0.591 | 0.6
14 | 22.0 (DMSO control at this site: 1-bp insertion 0.573, MH deletion 0.229, edited 0.045) CTGATGGTTGAAGGATTTAGCCGGGGTCCTAGACGCCGGGGTCCTAGACGAAAGGGCCACG | 0.447 |  | 0.671 | 0.604 | 0.595 | 0.623 | 0.587 | 0.601
15 | 2.0 (DMSO control at this site: 1-bp insertion 0.364, MH deletion 0.356, edited 0.125) GGTGCCCCCGAGACCTACGCGAACCGAAATCGATGTCCGGTGCGCAAGCAGGGCTGGCGTC | 0.327 | 0.539 | 0.498 | 0.478 | 0.309 | 0.331 | 0.452 | 0.434
16 | 30.0 (DMSO control at this site: 1-bp insertion 0.074, MH deletion 0.67, edited 0.142) GAGCTGGCATGAGTATTTGTGCCACATGGCTCCCACATGGCTCCACATGCAAGTTTGAAAC | 0.0714 | 0.113 | 0.0986 | 0.0891 | 0.0719 | 0.0702 | 0.0954 | 0.0905
17 | 29.0 (DMSO control at this site: 1-bp insertion 0.084, MH deletion 0.745, edited 0.133) TTGATGAACTTCCTCTTCTTCTCATGTCTCCGGTCTCCGGTAGGCCACGTGCATGGCCACT | 0.0781 | 0.112 | 0.119 | 0.11 | 0.072 | 0.0694 | 0.105 | 0.115
18 | 0.0 (DMSO control at this site: 1-bp insertion 0.463, MH deletion 0.339, edited 0.14) AGGATTACCGAGACCTACGCGAACCGAAATCGCTGTCCGGTGCGCAAGCAGGGCTGGCGTC | 0.375 | 0.623 | 0.624 | 0.604 | 0.453 | 0.395 | 0.543 | 0.518
19 | 3.0 (DMSO control at this site: 1-bp insertion 0.109, MH deletion 0.149, edited 0.09) TGCTAGCGCCCCCACAAAGCGGACCAGCCAGCACTATAGGGAATAAGGCCAACTTGCACCC | 0.184 | 0.227 | 0.152 | 0.104 | 0.116 | 0.13 | 0.15 | 0.0992
